# Measurements published in the supplement of paper PMC6555819.
# System: PPARg:RXRa 270nM:90nM, anti-RXR (NR concentration 270 nM, RXRa partner concentration 90 nM)
# Experiment: PBM binding z-score (relative to random genomic background probes); higher = stronger binding; sequences stand for … in GC…GCGATTGACAGCGTAGAATGAAGG
# Outline: (§1)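 Each nuclear receptor dimer, without ligand, was incubated for 1 h on custom Agilent 4×180K protein-binding microarrays. Binding was detected with antibodies against each partner (one per run), and scanned fluorescence was regression-normalized. The binding z-scores are referenced to random human genomic background probes.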
row,Sequence,PBM binding z-score
1,TCATATAGGTAAACAGGTGAAACTCCGTAAGTTA,3.47
2,TCTAGCAAGCCAGAGGGTCACTCAAGAGGTACGG,1.3
3,ACAGACCGGTGAGTGAAGGTAACTCAGCTGGACG,-0.715
4,CCGACTGGGGCAAGATTACCATAACGCACAGCCA,0.422
5,GGAACGAGGGCAAAGTCGATAGCATCTGTCGACG,2.58
6,ACTATCAGTTGAGACGAGGGCAACCGATAGGTTG,0.00158
7,AATACACGGTCACTAGGCCAGAGTAGGTACGAAT,1.74
8,TCTCGGAGGACACGAGAGGTCAGAGCTCGACATC,1.88
9,ACAGACAGGTGATGAACGTAACTCAGGCTATCAT,-0.0111
10,ATACCAAGGTGATCGTGAGGTCGTTGTTACTAAC,0.56
11,GCTACCAGGCCATTTGGGTCACTCAATGACGGGC,0.744
12,TCGAGTCGGTTACCAATGGGGCATTCAGCTTTCT,0.163
13,TATCGGAGGACACGAAGGTCAGAGCTTTCCAGAG,1.18
14,ATCGAAAGGTCGTTAGGTGAGTATACAGAAAGGC,3.29
15,AGTCAAAGTTCATCTAGGTAACGTACGATATGCT,6.46
16,ACAGACAGGTGATTAAGGTAACTCAGGCTATCAT,0.0075
17,AGTCAAAGTTCACTAGGTAACGTATGATTCAGCT,6.52
18,TCTAATAGTTGAAGGGCAACCGACGAGTCCGTTT,2.02
19,GCTAGCAGGCCTTTTGGGTCACTCAATGACGGGC,0.00506
20,GCTTACGGGTCAAAGGTTATATCATGAATAGAAT,9.51

row,Sequence,PBM binding z-score
1,TCTAGTTGCTCACGGAGGTCACACACGACGGGTA,2.79
2,CTCGAAAGATCGTGCTCAGGTGAGTATACCAAAC,-0.399
3,TTACCAAGGAGAAAGGTCGTTGATGCACGCCTTG,4.03
4,GCTATTAGTTGAAAGGGCATCCGAATGATTCTCG,4.39
5,ATATGTGGGTTAAGGGTCATTCAGGTTGGTTCGC,9.82
6,TAGCCTAGGTCATGCGGGCCGGTATAGTGTCGGC,2.45
7,ATCTCTAGGTAAAGATAGTTCGGTGAATGCAAAT,0.307
8,TAGTCTAGGTCAGATCGGGCCAGTATACGCTATA,2.4
9,AGTCAAAGTTCAGGACGAGGTAACGTCAAGCACG,4.98
10,TCTGCTAGGTCAACGCTGGTCAGCTAATCTGCTA,3.24
11,TCTTGTAGACCAGCAGGTTAAGAAAGCTGGCCAA,1.27
12,CCTAGTTGGTTAGGAGGTCACACACCGGATATGA,3.3
13,TCTCGGAGGACACGAAGGTCAGAGTTTTCCAGAG,1.67
14,GCTTACGGGTCAAAGGTTATAGGATGAATAGAAT,9.24
15,TCTTGTATATCAAAGGTTAAGAAAGCCGAAGCCT,6.59
16,CGTCCAAGGTTAATGCTAGGTCAGTGAAAGCATT,0.685
17,CGAACTAGGTCATCGACAGGACAGTGAATAGTAA,6.6
18,CCATACAGGTGAGAAGGTAACTCAGCCTCGATTA,1.68
19,CAAATTAGGTCAAGAGGTCAAAGTCCGCTTCCCG,8.63
20,TCATATAGGTAATACGGGTGAAAGTCGGCATCTA,2.56

# System: PPARg:RXRa 30nM:10nM, anti-RXR (NR concentration 30 nM, RXRa partner concentration 10 nM)
# Experiment: as above
# Outline: as §1
row,Sequence,PBM binding z-score
1,TCATATAGGTAAACAGGTGAAACTCCGTAAGTTA,4.07
2,TCTAGCAAGCCAGAGGGTCACTCAAGAGGTACGG,1.51
3,ACAGACCGGTGAGTGAAGGTAACTCAGCTGGACG,-0.631
4,CCGACTGGGGCAAGATTACCATAACGCACAGCCA,-0.715
5,GGAACGAGGGCAAAGTCGATAGCATCTGTCGACG,0.954
6,ACTATCAGTTGAGACGAGGGCAACCGATAGGTTG,0.149
7,AATACACGGTCACTAGGCCAGAGTAGGTACGAAT,0.885
8,TCTCGGAGGACACGAGAGGTCAGAGCTCGACATC,1.53
9,ACAGACAGGTGATGAACGTAACTCAGGCTATCAT,0.477
10,ATACCAAGGTGATCGTGAGGTCGTTGTTACTAAC,-0.301
11,GCTACCAGGCCATTTGGGTCACTCAATGACGGGC,-0.356
12,TCGAGTCGGTTACCAATGGGGCATTCAGCTTTCT,0.773
13,TATCGGAGGACACGAAGGTCAGAGCTTTCCAGAG,0.288
14,ATCGAAAGGTCGTTAGGTGAGTATACAGAAAGGC,1.33
15,AGTCAAAGTTCATCTAGGTAACGTACGATATGCT,3.66
16,ACAGACAGGTGATTAAGGTAACTCAGGCTATCAT,0.0784
17,AGTCAAAGTTCACTAGGTAACGTATGATTCAGCT,3
18,TCTAATAGTTGAAGGGCAACCGACGAGTCCGTTT,3.45
19,GCTAGCAGGCCTTTTGGGTCACTCAATGACGGGC,-0.68
20,GCTTACGGGTCAAAGGTTATATCATGAATAGAAT,10.9

row,Sequence,PBM binding z-score
1,TCTAGTTGCTCACGGAGGTCACACACGACGGGTA,3.16
2,CTCGAAAGATCGTGCTCAGGTGAGTATACCAAAC,-0.236
3,TTACCAAGGAGAAAGGTCGTTGATGCACGCCTTG,2.56
4,GCTATTAGTTGAAAGGGCATCCGAATGATTCTCG,2.34
5,ATATGTGGGTTAAGGGTCATTCAGGTTGGTTCGC,10.4
6,TAGCCTAGGTCATGCGGGCCGGTATAGTGTCGGC,0.149
7,ATCTCTAGGTAAAGATAGTTCGGTGAATGCAAAT,0.192
8,TAGTCTAGGTCAGATCGGGCCAGTATACGCTATA,0.965
9,AGTCAAAGTTCAGGACGAGGTAACGTCAAGCACG,1.87
10,TCTGCTAGGTCAACGCTGGTCAGCTAATCTGCTA,1.85
11,TCTTGTAGACCAGCAGGTTAAGAAAGCTGGCCAA,2.61
12,CCTAGTTGGTTAGGAGGTCACACACCGGATATGA,1.25
13,TCTCGGAGGACACGAAGGTCAGAGTTTTCCAGAG,2.25
14,GCTTACGGGTCAAAGGTTATAGGATGAATAGAAT,10
15,TCTTGTATATCAAAGGTTAAGAAAGCCGAAGCCT,6.78
16,CGTCCAAGGTTAATGCTAGGTCAGTGAAAGCATT,-0.233
17,CGAACTAGGTCATCGACAGGACAGTGAATAGTAA,3.86
18,CCATACAGGTGAGAAGGTAACTCAGCCTCGATTA,0.288
19,CAAATTAGGTCAAGAGGTCAAAGTCCGCTTCCCG,8.32
20,TCATATAGGTAATACGGGTGAAAGTCGGCATCTA,3.81
